PubChem BioAssay (EPA / NIEHS)
Inconclusive results are not listed. Some compounds were tested as several samples or in several runs, with calls that do not always agree. Calls of active or inactive are those of the source. Rule for the calls: active = hit-call score of the fitted dose curve at least 0.9, where 1 is the maximum; inconclusive = response in the unintended direction; inactive = score below 0.9.

Tests used:
[1] = LTEA_HepaRG_LDH_cytotoxicity: Cytotoxicity Assessment in the Life Technologies and Expression Analysis (LTEA) Assay (AID 2283563);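 for AC50: LDH activity released into spent culture medium as a marker of cell death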
Method in brief: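 Differentiated human HepaRG cells, plated 48 h beforehand, were switched to serum-free induction medium and exposed for 48 h to eight half-log concentrations (top 100 uM) in 0.5% DMSO. LDH was measured in spent medium; activity was fitted relative to DMSO vehicle.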

[2] = ATG_XTT_Cytotoxicity: Cytotoxicity Assessment in the Attagene TRANS-FACTORIAL HepG2 Assay (AID 2283584)
Method in brief: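 HepG2 human liver cells, transiently transfected with multiple GAL4-UAS reporter units, were dosed and read at 24 h by XTT as cell number. Loss of signal was fitted relative to DMSO negative control baseline.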

[3] = TOX21_p53_BLA_p2_viability: Viability Assessment in the Tox21 HCT-116 p53 Agonism Beta-lactamase Assay, Phase 2 (AID 2283591);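 note: compound exposure lasted 16 h at 37 °C; actives lower the ATP signal meaning cytotoxicity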
Method in brief: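 HCT116 p53-bla cells, 4000/well, dosed after 5 h plating (217-fold dilution of DMSO stocks) and incubated 16 h at 37C. Viability taken as cellular ATP by CellTiter-Glo luminescence after 30 min RT; signal loss marks cytotoxicity.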

[4] = molecular target: Cellular tumor antigen p53 (Homo sapiens) (UniProt P04637); assay: TOX21_p53_BLA_p3_ratio: Tox21 HCT-116 p53 Agonism Beta-lactamase Assay, Ratio, Phase 3 (AID 2283596)
Method in brief: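 Cells were seeded at 4000/well, rested 5 h at 37C, then dosed with DMSO compound solutions (217-fold dilution) for 16 h. CCF4-AM substrate was loaded for 2 h at room temperature, and the 460/530 nm emission ratio was fitted for gain of signal versus DMSO.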

[5] = TOX21_p53_BLA_p4_viability: Viability Assessment in the Tox21 HCT-116 p53 Agonism Beta-lactamase Assay, Phase 4 (AID 2283597);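 note: hits lower the luminescence signal meaning cytotoxicity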
Method in brief: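 Cytotoxicity was inferred from loss of CellTiter-Glo luminescence. HCT116 cells had been dosed with compounds after 5 h plating, incubated 16 h at 37C and 5% CO2, and exposed to the CCF4-AM substrate for 2 h.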

[6] = molecular target: Cellular tumor antigen p53 (Homo sapiens) (UniProt P04637); assay: TOX21_p53_BLA_p5_ratio: Tox21 HCT-116 p53 Agonism Beta-lactamase Assay, Ratio, Phase 5 (AID 2283599)
Method in brief: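 HCT-116 p53-bla cells (4000/well) plated 5 h, dosed with compound (217-fold DMSO dilution) for 16 h at 37 C; CCF4-AM substrate 2 h at room temperature. Activity is the 460/530 nm emission ratio (405 nm excitation), fitted in gain-of-signal direction versus DMSO.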

[7] = molecular target: Cellular tumor antigen p53 (Homo sapiens) (UniProt P04637); assay: TOX21_p53_BLA_p4_ratio: Tox21 HCT-116 p53 Agonism Beta-lactamase Assay, Ratio, Phase 4 (AID 2283601)
Method in brief: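 HCT-116 p53 beta-lactamase reporter cells (4000/well) preincubated 5 h, then compound (217-fold dilution of DMSO stock) for 16 h at 37C. CCF4-AM substrate added 2 h at room temperature; 460/530 nm emission ratio fitted upward versus DMSO.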

[8] = Tanguay_ZF_120hpf_MORT_legacy: (Legacy) Oregon State University Tanguay Lab 120 Hour Post-fertilization zebrafish Assay for Mortality (AID 2283633);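 for AC50: fitted as increase in binary mortality versus DMSO negative control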
Method in brief: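 Dechorionated Tropical 5D wild-type zebrafish embryos, one per well from 6 hpf, were statically exposed at 28C in the dark until 120 hpf (0.64% DMSO final). Mortality was scored as present/absent by brightfield microscopy, fitted positively versus DMSO.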

[9] = Tanguay_ZF_120hpf_YSE_legacy: (Legacy) Oregon State University Tanguay Lab 120 Hour Post-fertilization zebrafish Assay for Yolk Sac Edema (AID 2283634);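 for AC50: actives raise the incidence of yolk sac edema above the DMSO baseline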
Method in brief: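 Tropical 5D wild-type embryos, dechorionated with pronase at 4 hpf, were exposed singly from 6 hpf to 120 hpf under static, sealed, dark conditions at 28C with 0.64% DMSO final. Yolk sac edema was scored present/absent by brightfield microscopy.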

[10] = Tanguay_ZF_120hpf_AXIS_legacy: (Legacy) Oregon State University Tanguay Lab 120 Hour Post-fertilization zebrafish Assay for Body Axis Malformation (AID 2283635);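 for AC50: potency for an increased fraction of larvae scored with body axis malformation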
Method in brief: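 Tropical 5D wild-type zebrafish embryos, dechorionated with pronase at 4 hpf, were placed singly in wells at 6 hpf and exposed statically to test chemical (0.64% DMSO final) at 28C until 120 hpf, then scored by brightfield for body axis defects.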

[11] = Tanguay_ZF_120hpf_SNOU_legacy: (Legacy) Oregon State University Tanguay Lab 120 Hour Post-fertilization zebrafish Assay for Snout Malformation (AID 2283637)
Method in brief: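 Binary brightfield scoring of snout malformation at 120 hpf. Dechorionated 5D wild-type embryos, one per well, static exposure from 6 hpf at 28C, sealed and dark; final DMSO 0.64% (vol/vol), DMSO as baseline; 5uM trimethyltin chloride positive control.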

[12] = Tanguay_ZF_120hpf_PE_legacy: (Legacy) Oregon State University Tanguay Lab 120 Hour Post-fertilization zebrafish Assay for Pericardial Edema (AID 2283640);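 for AC50: potency for increased incidence of pericardial edema versus DMSO baseline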
Method in brief: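 Tropical 5D wild-type zebrafish embryos were exposed statically to 120 hpf at 28C, sealed and foil-covered, in 0.64% DMSO final. Pericardial edema was scored present/absent by brightfield microscopy; dead embryos were not scored.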

[13] = Tanguay_ZF_120hpf_BRAI_legacy: (Legacy) Oregon State University Tanguay Lab 120 Hour Post-fertilization zebrafish Assay for Brain Malformation (AID 2283641)
Method in brief: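 Tropical 5D wild-type zebrafish embryos were exposed statically in sealed, foil-covered plates at 28C until 120 hpf, with 0.64% (vol/vol) final DMSO. Brain malformation was scored present/absent by brightfield microscopy, relative to DMSO baseline.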

[14] = molecular target: Cellular tumor antigen p53 (Homo sapiens) (UniProt P04637); assay: TOX21_p53_BLA_p2_ratio: Tox21 HCT-116 p53 Agonism Beta-lactamase Assay, Ratio, Phase 2 (AID 2283592)
Method in brief: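 Ratio endpoint: beta-lactamase cleavage of CCF4-AM, blue (460 nm) over green (530 nm). HCT116 reporter line; 16 h treatment, 37C; substrate 2 h RT.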

[15] = TOX21_p53_BLA_p3_viability: Viability Assessment in the Tox21 HCT-116 p53 Agonism Beta-lactamase Assay, Phase 3 (AID 2283593);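 note: cells exposed to compound for 16 h before reading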
Method in brief: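 HCT116 cells, 4000/well, dosed 5 h after plating by pin transfer (217-fold dilution from DMSO stock) and incubated 16 h at 37C, 5% CO2. Viability read as ATP luminescence with CellTiter-Glo after 30 min at room temperature.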

[16] = Tanguay_ZF_120hpf_EYE_legacy: (Legacy) Oregon State University Tanguay Lab 120 Hour Post-fertilization zebrafish Assay for Eye Malformation (AID 2283636);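 note: binary presence or absence of eye malformation scored by brightfield in 120 hpf larvae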
Method in brief: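 5D wild-type embryos, pronase-dechorionated at 4 hpf; static exposure 6–120 hpf, 28C, dark; DMSO 0.64% final; 5uM trimethyltin chloride positive control. Binary eye-defect scoring at 120 hpf; dead embryos not scored.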

[17] = Tanguay_ZF_120hpf_OTIC_legacy: (Legacy) Oregon State University Tanguay Lab 120 Hour Post-fertilization zebrafish Assay for Otic Vesicle Malformation (AID 2283639)
Method in brief: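 Brightfield scoring at 120 hpf, binary present/absent; DMSO negative control, 5uM trimethyltin chloride positive control. Static exposure at 28C, final DMSO 0.64% (vol/vol). Dead embryos not scored for malformation.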

[18] = TOX21_p53_BLA_p5_viability: Viability Assessment in the Tox21 HCT-116 p53 Agonism Beta-lactamase Assay, Phase 5 (AID 2283600)
Method in brief: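 Luciferase-coupled ATP quantitation of cells treated for 16 h (37C, 5% CO2) with test chemicals delivered in DMSO via a 217-fold dilution; 4000 cells/well; reagent incubated 30 min at room temperature before luminescence reading.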

[19] = Tanguay_ZF_120hpf_JAW_legacy: (Legacy) Oregon State University Tanguay Lab 120 Hour Post-fertilization zebrafish Assay for Jaw Malformation (AID 2283638);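 for AC50: active means more embryos with jaw malformation than DMSO controls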
Method in brief: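 Tropical 5D wild-type embryos, dechorionated with pronase at 4 hpf, were placed singly per well at 6 hpf and statically exposed at 28C until 120 hpf (0.64% DMSO final). Jaw malformation scored as present/absent by brightfield microscopy at 120 hpf, analyzed relative to DMSO.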

[20] = Tanguay_ZF_120hpf_SOMI_legacy: (Legacy) Oregon State University Tanguay Lab 120 Hour Post-fertilization zebrafish Assay for Somite Malformation (AID 2283647)
Method in brief: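 Tropical 5D wild-type zebrafish embryos, dechorionated with pronase at 4 hpf, were placed singly at 6 hpf and statically exposed until 120 hpf at 28C in 0.64% DMSO. Somite malformation was scored present/absent by brightfield microscopy versus DMSO.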

Measured: AC50

Sequence of Cellular tumor antigen p53 (Homo sapiens) (P04637 whole entry, looked up): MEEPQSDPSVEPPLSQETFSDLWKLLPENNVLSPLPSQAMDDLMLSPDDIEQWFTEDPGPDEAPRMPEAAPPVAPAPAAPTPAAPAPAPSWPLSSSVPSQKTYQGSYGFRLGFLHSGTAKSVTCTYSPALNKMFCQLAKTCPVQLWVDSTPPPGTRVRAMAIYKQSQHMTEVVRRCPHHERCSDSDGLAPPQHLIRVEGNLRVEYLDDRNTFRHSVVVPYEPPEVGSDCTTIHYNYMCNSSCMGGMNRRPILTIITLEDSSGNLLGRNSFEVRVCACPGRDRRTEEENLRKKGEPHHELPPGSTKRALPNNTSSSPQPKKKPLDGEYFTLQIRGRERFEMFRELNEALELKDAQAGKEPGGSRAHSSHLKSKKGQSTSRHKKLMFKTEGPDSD

CCOCCO
not listed: [14] | [15] | [16] | [17] | [18] | [19] | [20]
inactive: all other assays above

CC1=CC(=O)CC(C)(C)C1
not listed: [2] | [4] | [9] | [18] | [19] | [20]
inactive: all other assays above

CCc1cc(SCc2sc(-c3ccc(C(F)(F)F)cc3)nc2CN2CCN(c3ccc(OC)cc3)CC2)ccc1OCC(=O)O
active: [1] 16.2 µM | [3] 7.48 µM | [14] 46.1 µM | [15] 17.2 µM | [4] 59.9 µM | [5] 4.42 µM | [6] 67 µM | [18] 9.98 µM | [7] 9.5 µM | [10] 26 µM
inactive: [8] | [9] | [16] | [11] | [19] | [12] | [13] | [20]

COc1cccc(-c2ccc(/C=C\CN3CCCCCC3)cc2Cl)c1
active: [1] 68.8 µM | [3] 57.8 µM | [14] 70.5 µM | [5] 52.5 µM | [7] 73.8 µM | [8] 32.4 µM
not listed: [2] | [4] | [11] | [18]
inactive: all other assays above

CCN(C(=O)c1cc(C)cc(OC[C@H](C)Nc2ccncc2)c1)C(C)C
active: [1] 49.7 µM
not listed: [2] | [11] | [14] | [18]
inactive: all other assays above

Fc1ccccc1[C@@H](F)COC1CCC(Nc2ncnc3[nH]ncc23)CC1 (stereo partly drawn)
active: [9] 23.9 µM | [19] 38 µM | [12] 34.9 µM
not listed: [2] | [8] | [11] | [14] | [18] | [20]
inactive: all other assays above

CCOC(=O)c1ccc(C2CCC(NC[C@H](O)COc3ccc(O)c(NS(C)(=O)=O)c3)CC2)cc1 (stereo partly drawn)
active: [3] 70.1 µM | [14] 80.4 µM | [5] 60.2 µM | [7] 84 µM
not listed: [2] | [4] | [8] | [16] | [18] | [19]
inactive: all other assays above

Cc1ccc(N)cc1O
not listed: [2] | [8] | [9] | [10] | [11] | [14] | [18] | [20]
inactive: all other assays above

COc1ccc(-n2nc(C(F)F)cc2-c2ccc(S(C)=O)cc2)cc1 (stereo not drawn)
active: [9] 24.8 µM | [10] 47 µM | [16] 51.6 µM | [11] 40.4 µM | [19] 46.7 µM | [12] 37.7 µM | [13] 40.4 µM
not listed: [2] | [7] | [18]
inactive: all other assays above

CC(C)=CCC/C(C)=C/CO
active: [10] 23.6 µM
not listed: [2] | [8] | [14] | [20]
inactive: all other assays above

CC(C)CCCCCCOC(=O)c1ccc(C(=O)OCCCCCCC(C)C)c(C(=O)OCCCCCCC(C)C)c1
not listed: [2] | [7] | [8] | [11] | [14] | [18]
inactive: all other assays above

O=C1OC(=O)C2C3C=CC(C3)C12 (stereo not drawn)
not listed: [2] | [11] | [20]
inactive: all other assays above

Cc1[nH]cnc1C[C@H]1CCc2c(C)c3ccccc3n2C1=O
inactive: [3] | [15] | [5] | [6] | [7] | [8] | [9] | [10] | [16] | [11] | [19] | [12] | [13] | [20]
active: [1] 27.6 µM | [5] 41 µM

O=C(O)CCN(C1(C(=O)NO)CCCC1)S(=O)(=O)c1ccc(Oc2ccc(F)cc2)cc1
inactive: [1] | [15] | [9] | [16] | [11] | [19] | [13]

C1=CCCC=CCCC=CCC1
not listed: [1] | [8] | [14] | [15] | [18] | [20]
inactive: all other assays above

CCCCCCCCO
inactive: [1] | [3] | [15] | [7] | [9] | [16] | [19] | [12] | [13] | [20]
